Results reported in PubChem BioAssay (NCATS).
Where “and” joins values, the source holds several entries; their conditions need not be identical. Identical values can stand only once. Records with an inconclusive call do not appear. More than one record can exist for a structure, and the calls need not agree. Calls of active or inactive are those of the source. Calls come from the whole dose curve; as a rule, active = well fitted curve in the direction sought with a large enough effect; inconclusive = small, poorly fitted or top-dose-only effect, or another doubt; inactive = no such curve, though single readings can be large; an effect the other way counts as inactive or inconclusive.

Tested on: WaGa
Test: qHTS assay to identify novel small-molecules to repurpose for Merkel cell carcinoma treatment (AID 1296009); note: nearly all actives have a fitted effect of over 60% in size; note: potency is the fitted concentration of half-maximal effect
Details: MCC and control cell lines, CellTiter-Glo viability, 72 h; series mostly up to 46 µM; activity change, negative = cytotoxicity: at the top concentration
Method in brief: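 Cells were treated for 72 hr at 37 degree celsius with compounds in 8- or 11-point dose response. Viability was read by CellTiter-Glo luminescence, normalized to no-cell (cytotoxicity) and DMSO controls.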
% is set by controls: 0 for no effect and ±100 for the full control effect.

Row | SMILES | Potency | activity change, negative = cytotoxicity
1 | C[C@@H](CN1CC(=O)NC(=O)C1)N1CC(=O)NC(=O)C1 | inactive and 3.72 µM (active) | –
2 | OC(Cn1cncn1)(Cn1cncn1)c1ccc(F)cc1F | inactive | –
3 | O=NN(CCCl)C(=O)NC1CCCCC1 | inactive | –
4 | Clc1ccccc1CN1CCc2sccc2C1 | – | 6.61% (inactive)
5 | Cn1c(=O)c2c(ncn2CC(O)CO)n(C)c1=O (stereo not given) | inactive | –
6 | Cc1cccc(N(C)C(=S)Oc2ccc3ccccc3c2)c1 | – | -3.17% (inactive)
7 | CN(CCOc1ccc(CC2SC(=O)NC2=O)cc1)c1ccccn1 (stereo not given) | inactive | –
8 | COC(c1ccccc1)(c1ccccc1)[C@H](Oc1nc(C)cc(C)n1)C(=O)O | inactive | –
9 | CCc1cc(C(N)=S)ccn1 | inactive | –
10 | COCCCOc1cc(C[C@@H](C[C@H](N)[C@@H](O)C[C@H](C(=O)NCC(C)(C)C(N)=O)C(C)C)C(C)C)ccc1OC | inactive | –
11 | CCN(C)C(=O)Oc1cccc([C@H](C)N(C)C)c1 | inactive | –
12 | CCn1cc(C(=O)O)c(=O)c2cc(F)c(N3CCNCC3)nc21 | inactive | –
13 | CC[C@H](NC(C)C)[C@H](O)c1ccc(O)c2[nH]c(=O)ccc12 | inactive | –
14 | CC(C)OC(=O)C(C(=O)OC(C)C)=C1SC=CS1 | – | -1.73% (inactive)
15 | COc1ccc(-c2ccc3cc(C(=O)O)ccc3c2)cc1C12CC3CC(CC(C3)C1)C2 | inactive | –
16 | CCOC(=O)c1ccc(OC(=O)CCCCCN=C(N)N)cc1 | inactive | –
17 | O=S(=O)(c1cccc2cnccc12)N1CCCNCC1 | inactive | –
18 | CNC1CCCN(c2c(F)cc3c(=O)c(C(=O)O)cn(C4CC4)c3c2OC)C1 (stereo not given) | – | -0.236% (inactive)
19 | COc1ccc2c(c1)c(CC(=O)OCC(=O)O)c(C)n2C(=O)c1ccc(Cl)cc1 | – | 5.46% (inactive)

Tested on: C33A
Test: Primary qHTS to identify gynecologic anti-cancer compounds using libraries of approved drugs and bioactive compounds (AID 1345084); note: nearly all actives have a fitted effect of over 55% in size
Details: Gynecologic cancer cell panel viability, ATPlite luminescence, 48 h; series mostly up to 57.5 µM; activity change, negative = cytotoxicity: at the top concentration
Method in brief: (§1)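 Luminescence from the ATPlite ATP-monitoring reagent indicates viable cell number; lower signal means cytotoxicity. Cells received compound 16 h after seeding and were exposed for 48 h across five concentrations.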

Row | SMILES | activity change, negative = cytotoxicity | Potency
20 | CCCN[C@H]1CCc2nc(N)sc2C1 | 0.715% (inactive) | –
21 | CCOCC(O)COc1ccc(NC(=O)CC[S+](C)C)cc1 (stereo not given) | 6.95% (inactive) | –
22 | COc1cc(NS(=O)(=O)c2ccc(N)cc2)nc(OC)n1 | -1.19% (inactive) | –
23 | O=C(N[C@H](CO)[C@H](O)c1ccc([N+](=O)[O-])cc1)C(Cl)Cl | -12.3% [at 116 µM] (inactive) | –
24 | CCCc1cc(C(N)=S)ccn1 | 3.65% (inactive) | –
25 | O=C(O)c1cn(C2CC2)c2cc(N3CCNCC3)c(F)cc2c1=O | 6.56% (inactive) | –
26 | O=C(O)CCn1c2c(c3ccccc31)C[C@H](NS(=O)(=O)c1ccc(F)cc1)CC2 | – | inactive
27 | Cc1noc(NS(=O)(=O)c2ccc(N)cc2)c1C | 11% (inactive) | –
28 | CCn1cc(C(=O)O)c(=O)c2cc(F)c(N3CCN(C)CC3)cc21 | 2.69% [at 25.3 µM] (inactive) | –
29 | O=C(O)CSCC(=O)NC1CCSC1=O (stereo not given) | -1.84% (inactive) | –
30 | CN(C)CCc1c[nH]c2ccc(CS(=O)(=O)N3CCCC3)cc12 | 0.86% (inactive) | –
31 | CO[C@@H]1[C@@H](OC(N)=O)[C@@H](O)[C@H](Oc2ccc3c(O)c(NC(=O)c4ccc(O)c(CC=C(C)C)c4)c(=O)oc3c2C)OC1(C)C | 12.4% (inactive) | –
32 | CCOc1cc(N)c(Cl)cc1C(=O)NCC1CN(Cc2ccc(F)cc2)CCO1 (stereo not given) | 6.4% (inactive) | –
33 | CCC(=O)O[C@]1(C(=O)SCF)[C@H](C)C[C@H]2[C@@H]3C[C@H](F)C4=CC(=O)C=C[C@]4(C)[C@@]3(F)[C@@H](O)C[C@@]21C | 5.08% (inactive) | –
34 | Cc1oc(=O)oc1CN1CCN(c2cc3c(cc2F)c(=O)c(C(=O)O)c2n3C(C)S2)CC1 (stereo not given) | 1.94% (inactive) | –
35 | NC1(c2ccc(-c3nc4ccn5c(=O)[nH]nc5c4cc3-c3ccccc3)cc2)CCC1 | – | inactive
36 | C[C@@H](CN1CC(=O)NC(=O)C1)N1CC(=O)NC(=O)C1 | 4.35% (inactive) | –

Row | SMILES | activity change, negative = cytotoxicity | Potency
37 | OC(Cn1cncn1)(Cn1cncn1)c1ccc(F)cc1F | 9.31% (inactive) | –
38 | O=NN(CCCl)C(=O)NC1CCCCC1 | 0.903% (inactive) | –
39 | Clc1ccccc1CN1CCc2sccc2C1 | -17% (inactive) | –
40 | Cn1c(=O)c2c(ncn2CC(O)CO)n(C)c1=O (stereo not given) | -0.493% (inactive) | –
41 | Cc1cccc(N(C)C(=S)Oc2ccc3ccccc3c2)c1 | -7.79% (inactive) | –
42 | CN(CCOc1ccc(CC2SC(=O)NC2=O)cc1)c1ccccn1 (stereo not given) | -3.34% (inactive) | –
43 | COC(c1ccccc1)(c1ccccc1)[C@H](Oc1nc(C)cc(C)n1)C(=O)O | 0.166% (inactive) | –
44 | COCCCOc1cc(C[C@@H](C[C@H](N)[C@@H](O)C[C@H](C(=O)NCC(C)(C)C(N)=O)C(C)C)C(C)C)ccc1OC | 1.86% (inactive) | –
45 | CCN(C)C(=O)Oc1cccc([C@H](C)N(C)C)c1 | 6.61% (inactive) | –
46 | CCn1cc(C(=O)O)c(=O)c2cc(F)c(N3CCNCC3)nc21 | 16% (inactive) | –
47 | CC[C@H](NC(C)C)[C@H](O)c1ccc(O)c2[nH]c(=O)ccc12 | 2.91% (inactive) | –
48 | CC(C)OC(=O)C(C(=O)OC(C)C)=C1SC=CS1 | 1.56% (inactive) | –
49 | COc1ccc(-c2ccc3cc(C(=O)O)ccc3c2)cc1C12CC3CC(CC(C3)C1)C2 | 18% (inactive) | –
50 | CCOC(=O)c1ccc(OC(=O)CCCCCN=C(N)N)cc1 | 5.24% (inactive) | –
51 | O=S(=O)(c1cccc2cnccc12)N1CCCNCC1 | 18.6% (inactive) | –
52 | CNC1CCCN(c2c(F)cc3c(=O)c(C(=O)O)cn(C4CC4)c3c2OC)C1 (stereo not given) | 10.9% (inactive) | –
53 | COc1ccc2c(c1)c(CC(=O)OCC(=O)O)c(C)n2C(=O)c1ccc(Cl)cc1 | -3.15% (inactive) | –

Tested on: CAOV3
Test: as above
Details: Gynecologic cancer cell panel viability, ATPlite luminescence, 48 h; series mostly up to 57.5 µM; activity change, negative = cytotoxicity: at the top concentration
Method in brief: as §1

Row | SMILES | activity change, negative = cytotoxicity | Potency
54 | CCCN[C@H]1CCc2nc(N)sc2C1 | -3.27% (inactive) | –
55 | CCOCC(O)COc1ccc(NC(=O)CC[S+](C)C)cc1 (stereo not given) | -4.81% (inactive) | –
56 | COc1cc(NS(=O)(=O)c2ccc(N)cc2)nc(OC)n1 | 16.4% (inactive) | –
57 | COC(=O)Nc1nc2ccc(C(=O)c3ccccc3)cc2[nH]1 | -7.63% (inactive) | –
58 | CCCc1cc(C(N)=S)ccn1 | 9.32% (inactive) | –
59 | O=C(O)c1cn(C2CC2)c2cc(N3CCNCC3)c(F)cc2c1=O | 10.6% (inactive) | –
60 | O=C(O)CCn1c2c(c3ccccc31)C[C@H](NS(=O)(=O)c1ccc(F)cc1)CC2 | – | inactive
61 | CCn1cc(C(=O)O)c(=O)c2cc(F)c(N3CCN(C)CC3)cc21 | -5.42% [at 25.3 µM] (inactive) | –
62 | O=C(O)CSCC(=O)NC1CCSC1=O (stereo not given) | -7.09% (inactive) | –
63 | CN(C)CCc1c[nH]c2ccc(CS(=O)(=O)N3CCCC3)cc12 | 0.27% (inactive) | –
64 | CO[C@@H]1[C@@H](OC(N)=O)[C@@H](O)[C@H](Oc2ccc3c(O)c(NC(=O)c4ccc(O)c(CC=C(C)C)c4)c(=O)oc3c2C)OC1(C)C | -4.12% (inactive) | –
65 | CCOc1cc(N)c(Cl)cc1C(=O)NCC1CN(Cc2ccc(F)cc2)CCO1 (stereo not given) | -26.6% (inactive) | –
66 | Cc1oc(=O)oc1CN1CCN(c2cc3c(cc2F)c(=O)c(C(=O)O)c2n3C(C)S2)CC1 (stereo not given) | -7.24% (inactive) | –
67 | NC1(c2ccc(-c3nc4ccn5c(=O)[nH]nc5c4cc3-c3ccccc3)cc2)CCC1 | -10.8% (inactive) | –
68 | C[C@@H](CN1CC(=O)NC(=O)C1)N1CC(=O)NC(=O)C1 | 14.9% (inactive) | –
69 | OC(Cn1cncn1)(Cn1cncn1)c1ccc(F)cc1F | 0% (inactive) | –

Row | SMILES | activity change, negative = cytotoxicity | Potency
70 | O=NN(CCCl)C(=O)NC1CCCCC1 | 1.25% (inactive) | –
71 | Cn1c(=O)c2c(ncn2CC(O)CO)n(C)c1=O (stereo not given) | -5.37% (inactive) | –
72 | Cc1cccc(N(C)C(=S)Oc2ccc3ccccc3c2)c1 | 19.6% (inactive) | –
73 | CN(CCOc1ccc(CC2SC(=O)NC2=O)cc1)c1ccccn1 (stereo not given) | -13.8% (inactive) | –
74 | COC(c1ccccc1)(c1ccccc1)[C@H](Oc1nc(C)cc(C)n1)C(=O)O | -2.66% (inactive) | –
75 | CCc1cc(C(N)=S)ccn1 | -5.83% (inactive) | –
76 | COCCCOc1cc(C[C@@H](C[C@H](N)[C@@H](O)C[C@H](C(=O)NCC(C)(C)C(N)=O)C(C)C)C(C)C)ccc1OC | 20.2% (inactive) | –
77 | CCN(C)C(=O)Oc1cccc([C@H](C)N(C)C)c1 | -8.67% (inactive) | –
78 | CCn1cc(C(=O)O)c(=O)c2cc(F)c(N3CCNCC3)nc21 | 9.78% (inactive) | –
79 | CC[C@H](NC(C)C)[C@H](O)c1ccc(O)c2[nH]c(=O)ccc12 | 13.7% (inactive) | –
80 | CC(C)OC(=O)C(C(=O)OC(C)C)=C1SC=CS1 | -7.26% (inactive) | –
81 | COc1ccc(-c2ccc3cc(C(=O)O)ccc3c2)cc1C12CC3CC(CC(C3)C1)C2 | -2.22% (inactive) | –
82 | CCOC(=O)c1ccc(OC(=O)CCCCCN=C(N)N)cc1 | 8.52% (inactive) | –
83 | O=S(=O)(c1cccc2cnccc12)N1CCCNCC1 | 32.8% (inactive) | –
84 | CNC1CCCN(c2c(F)cc3c(=O)c(C(=O)O)cn(C4CC4)c3c2OC)C1 (stereo not given) | 3.28% (inactive) | –
85 | COc1ccc2c(c1)c(CC(=O)OCC(=O)O)c(C)n2C(=O)c1ccc(Cl)cc1 | 1.72% (inactive) | –
